Results: PubChem BioAssay (NCI)
Compounds without any hit were thinned out: in the full panel of roughly 83,000, 20% have a hit.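 96-well plates, one dose, 48 hours. Percent growth reported; active if below 10.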 A number with no mark means an inactive call. Activity calls are given as the source filed them.

Legend:
Test in all cases: NCI-60 one-dose screen, 48 h (100 = growth as untreated, 0 = no growth, -100 = all killed)
Conditions in all cases: 10 µM
DU-145 prostate = system: DU-145 prostate
K-562 leukemia = system: K-562 leukemia
MALME-3M melanoma = system: MALME-3M melanoma
MDA-MB-231 breast = system: MDA-MB-231 breast
RXF 393 renal = system: RXF 393 renal
SF-268 CNS = system: SF-268 CNS
SF-295 CNS = system: SF-295 CNS
SF-539 CNS = system: SF-539 CNS
UACC-257 melanoma = system: UACC-257 melanoma
M14 melanoma = system: M14 melanoma
HCT-15 colon = system: HCT-15 colon
HT29 colon = system: HT29 colon
SNB-75 CNS = system: SNB-75 CNS
SNB-19 CNS = system: SNB-19 CNS
U251 CNS = system: U251 CNS
PC-3 prostate = system: PC-3 prostate
SK-MEL-5 melanoma = system: SK-MEL-5 melanoma
UACC-62 melanoma = system: UACC-62 melanoma
LOX IMVI melanoma = system: LOX IMVI melanoma
SK-MEL-28 melanoma = system: SK-MEL-28 melanoma

Row | Structure (SMILES) | growth (DU-145 prostate) | growth (K-562 leukemia) | growth (MALME-3M melanoma) [%] | growth (MDA-MB-231 breast) | growth (RXF 393 renal) | growth (SF-268 CNS) | growth (SF-295 CNS) | growth (SF-539 CNS) | growth (UACC-257 melanoma) [%] | growth (M14 melanoma) | growth (HCT-15 colon) [%] | growth (HT29 colon) | growth (SNB-75 CNS) [%] | growth (SNB-19 CNS) [%] | growth (U251 CNS) | growth (PC-3 prostate) [%] | growth (SK-MEL-5 melanoma) | growth (UACC-62 melanoma) [%] | growth (LOX IMVI melanoma) | growth (SK-MEL-28 melanoma) [%]
1 | NC(N)=NS(=O)(=O)c1ccc(Nc2ccc3nnc(-c4ccncc4)n3n2)cc1 | 111% | 95.3% | 98.1 | 102% | 106% | 102% | 116% | 100% | 127 | 105% | 100 | 104% | 90.4 | 94.3 | 104% | 107 | 98.3% | 97.1 | 97.2% | 107
2 | O=[N+]([O-])c1ccc(Br)o1 | 101% | 106% | 104 | 107% | 106% | 95.9% | 98.8% | 98.6% | 110 | 104% | 105 | 95.8% | 97.5 | 107 | 103% | 98.8 | 96.9% | 103 | 93.9% | 104
3 | CCOC(=O)c1ccc(N(C=O)CCC(=O)CCl)cc1 | -25.8% (active) | 4.03% (active) | 45.1 | -16.5% (active) | -37.7% (active) | 6.04% (active) | -16.1% (active) | -31.2% (active) | 39 | -5.18% (active) | 17.8 | 1.42% (active) | 26.5 | 59.4 | 4.55% (active) | 26 | 2.68% (active) | 13 | 3.93% (active) | 34
4 | O=NN(CC(=O)N/N=C/C=C\c1ccccc1)CC(=O)N/N=C/C=C/c1ccccc1 | 109% | 96.9% | 90.6 | 89.2% | 71.3% | 88% | 106% | 92.3% | 98.8 | 97.5% | 94 | 110% | 72.9 | 92.5 | 89% | 85.2 | 84.9% | 101 | 87.6% | 99.4
5 | COc1ccc(-c2csc(NC(=O)CO[N+](=O)[O-])n2)cc1 | 106% | 96.8% | 102 | 102% | 125% | 99.5% | 101% | 98.7% | 63 | 102% | 104 | 105% | 96.1 | 102 | 98.6% | 80.7 | 30.3% | 101 | 88% | 105
6 | COc1ccc(-c2[nH]ncc2-c2cc(OC)c(OC)c(OC)c2)cc1 | -23.9% (active) | 6.11% (active) | 57.2 | 4.38% (active) | 0.469% (active) | 16% | -1.07% (active) | -28.1% (active) | 42.6 | 4.51% (active) | 10.3 | -16.6% (active) | 49.1 | 44.5 | 6.25% (active) | 11.8 | -22.1% (active) | 35.2 | 27.8% | 37.2
7 | Clc1ccc(-c2nc(-c3cccs3)cn3ccnc23)cc1 | 94.7% | 26.1% | 86 | 66.5% | 86.7% | 82.8% | 81.9% | 76.7% | 70.2 | 61.5% | 31.2 | 41.6% | 68.1 | 88.6 | 82.5% | 62.4 | 53.2% | 60.2 | 61.4% | 92.5
8 | CCCCCCOc1ccc(/C=C/C(=O)c2ccc(B(O)O)cc2)cc1 | 88.5% | 82.5% | 86.8 | 73.8% | 74.2% | 76.1% | 111% | 79.1% | 83.4 | 80.8% | 75.1 | 74.5% | 58.5 | 104 | 77.5% | 72.6 | 81.4% | 79 | 83.7% | 106
